Source: PubChem BioAssay (National Center for Advancing Translational Sciences (NCATS))
This is a sample that favours compounds with a hit; in the whole collection about 17% have one here.
ATXN2 expr inh: Primary qHTS for Inhibitors of ATXN expression | HEK-293 ATXN2-luciferase reporter, luminescence, 24 h | Potency, µM (doses to about 57 µM), for inactives: at the top dose activity change, negative = inhibition, usual class: inhibitors | 360,000 tested, 0.72% active; also: % is scaled to controls: 0 for no effect and ±100 for the full control effect; nearly all actives have a fitted effect of over 55% in size
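ATXN2-luciferase reporter cells (luciferase flanked by upstream and downstream ATXN2 gene portions) were treated 24 h at 37 °C with compounds at up to 57 uM. SteadyGlo luminescence gave expression; GF-AFC fluorescence gave viability.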
TDP1 cell noCPT: qHTS for Inhibitors of human tyrosyl-DNA phosphodiesterase 1 (TDP1): qHTS in cells in absence of CPT; 420,000 tested, 15% active; Potency, µM (titrated, usually from 46.2 µM), for inactives: top-dose activity change, negative = growth inhibition, hits mostly inhibitors; DT40 Tdp1-/- hTDP1 cells, no CPT, ATP luminescence, 48 h; AID 686978, 2013; also: % is scaled to controls: 0 for no effect and ±100 for the full control effect; nearly all actives have a fitted effect of over 55% in size
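Growth kinetics read by CellTiter-Glo luminescence after ≥48 hr at 37 °C. Cells: DT40 Tdp1-/- stably carrying human TDP1, 400 per well, compound exposure in the absence of CPT (DMSO vehicle).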
TGFb SMAD3 inh: qHTS for Inhibitors of TGF-b. HepG2 CAGA-GFP TGF-b/SMAD3 reporter, GFP fluorescence, 18 h; TGF-beta stimulated, 500 pg/mL final. Potency, µM (top dose mostly 46.1 µM), for inactives: top-dose activity, negative = inhibition, most hits filed as inhibitors. 410,000 tested, 1.2% active; also: % is scaled to controls: 0 for no effect and ±100 for the full control effect; nearly all actives have a fitted effect of over 65% in size
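Inhibition was scored as loss of TGF-beta-induced (500 pg/mL final, 18 hours, 37 degrees C) GFP in HEPG2 cells carrying a CAGA-GFP reporter, in DMEM with 1% FBS. Well GFP was summed per cell; Activity was normalised to unstimulated and stimulated DMSO wells, then concentration-response fitting.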
HepG2 viability: qHTS for Inhibitors of TGF-b: Cytotox Counterscreen; Potency, µM (series often up to 46.1 µM), without a hit: at the top dose activity change, negative = cytotoxicity, most hits filed as cytotoxic; 410,000 tested, 0.76% active; HepG2 CAGA-GFP viability, ATP luminescence, 18 h
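HepG2 CAGA-GFP cells (1000/well, DMEM with 1% FBS) received compound, then TGF-beta at 500 pg/mL final, and were incubated 18 hours at 37 degrees C. Viability was read by CellTiter-Glo luminescence. Media-only wells were set as complete cell-killing and DMSO as no toxicity.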
S2 tox: Viability Counterscreen for Primary qHTS for Inhibitors of ATXN expression; S2 cells (HEK-293 line with an ATXN2-luciferase reporter) viability, CellTiter-Fluor protease fluorescence, 24 h; Potency, µM (top dose mostly 56.7 µM), hits mostly cytotoxic; 400,000 tested, 0.49% active; also: nearly all actives have a fitted effect of over 40% in size
DT40 TDP1 CPT: qHTS for Inhibitors of human tyrosyl-DNA phosphodiesterase 1 (TDP1): qHTS in cells in presence of CPT; chicken DT40 Tdp1-/-;hTDP1 cells + 20 nM CPT, ATP luminescence, 48 h; Potency, µM (doses to about 46.2 µM), for inactives: at the highest dose activity change, negative = growth inhibition, usual class: inhibitors; AID 686979, 2013; 420,000 tested, 12% active; also: % is scaled to controls: 0 for no effect and ±100 for the full control effect; nearly all actives have a fitted effect of over 55% in size
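Chicken DT40 Tdp1-/- cells stably complemented with human TDP1 were seeded at 400 cells/well in medium containing 20 nM camptothecin, exposed to pin-transferred compounds, and grown at 37 °C for at least 48 hr. Viability was read as ATP luminescence.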
The depositor's hits bear a star; i = inactive; ? = inconclusive; nt = no result given; ! = not active in a repeat; [ ] = remark or other dose. Calls follow the shape of the dose curve; as a rule, active = well fitted curve in the direction sought with a large enough effect; inconclusive = small, poorly fitted or top-dose-only effect, or another doubt; inactive = no such curve, though single readings can be large; an effect the other way counts as inactive or inconclusive. Potency is read from the fitted curve at half-maximal effect.

SMILES	ATXN2 expr inh	TDP1 cell noCPT	TGFb SMAD3 inh	HepG2 viability	S2 tox	DT40 TDP1 CPT
O=C1[C@H]2[C@@H](c3ccccc3)N[C@]3(CCCN(CC4CCCCC4)C3=O)[C@H]2C(=O)N1Cc1ccccc1	-2%	?	?	-50%	i	?
O=C1NC(=O)C(Cc2ccccc2)(C2CCN(Cc3cccn3-c3cccnc3)CC2)N1 (stereo not given)	nt	-18%	nt	nt	i	2%
COc1ccc([C@@H]2[C@@H]3C(=O)N(C(C)(C)C)C(=O)[C@@H]3[C@]3(Cc4ccccc4)C(=O)N(c4cccc(Cl)c4)C(=O)N23)cc1	8%	?	-25%	-19%	i	-20%
O=C(c1ccc2c(=O)n3c(nc2c1)CCCCC3)N1CCN(c2ccc(Cl)cc2)CC1	-27%	18µM*	-30%	-39%	i	23µM*
Cc1cc(OC2CCCCC2)nc(NCc2ccccc2)n1	-6%	5%	4%	19%	i	4%
COc1cc(C(=O)Nc2ccc(N3CCCS3(=O)=O)cc2)c([N+](=O)[O-])cc1OC	-6%	-14%	2%	-15%	i	-5%
Cc1cccc(NC(=O)CN2CCN(C(=O)CN3C(=O)NC4(CC(C)CC(C)(C)C4)C3=O)CC2)c1C (stereo not given)	-15%	4.1µM*	-14%	-8%	i	21µM*
CC(C)(C)C(=O)N1CCN(c2ccc(NC(=O)c3ccc4c(c3)OCCO4)cc2)CC1	?	?	8%	-12%	i	?
COc1ccccc1-c1ccnc(-n2ncc(C(=O)N3CCN(C4CCCC4)CC3)c2-c2ccco2)n1	nt	-16%	nt	nt	i	5%[9.04 µM]
CCCCCCCCCC[n+]1ccc(/C=C/c2ccc(N(C)C)cc2)c2ccccc21	nt	0.32µM*	?	-94%	nt	0.35µM*
O=C(CCc1nnc(-c2ccc3c(c2)OCO3)o1)NCCc1ccccc1F	-10%	?	7%	3%	?	16µM*
O=C(Cc1cccs1)Nc1nc2ccccc2s1	56%	15µM*	-25%	-19%	i	?
COc1cc2c(cc1OC)CN(C(=O)COc1ccc(C)c(C)c1)CC2	-10%	?	-14%	-17%	i	?
CCCNC(=O)Cc1c(C)n(C(=O)c2ccc(Cl)cc2)c2ccc(OC)cc12	-17%	?	0%	-9%	i	21µM*
CC(=O)C(c1ccccc1)C(c1ccccc1)C(C)[N+](=O)[O-] (stereo not given)	-13%	?	-3%	-29%	i	7%
COCCCN(C(=O)CSCC(=O)Nc1ccc(C)cc1)c1c(N)n(Cc2ccccc2)c(=O)[nH]c1=O	nt	-9%	-11%	0%	i	26%
COC(=O)C[C@@H]1C=C[C@@H](NC(=O)NC2CCCC2)[C@@H](CO)O1	nt	0%	nt	nt	nt	-21%
CCc1ccc2[nH]c(=O)c(C(c3nnnn3CCOC)N3CCN(c4ccccc4)CC3)cc2c1 (stereo not given)	4%	18µM*	14%	-1%	i	?
OC(c1ccc(F)cc1)c1nc(-c2cccc(C(F)(F)F)c2)cs1 (stereo not given)	10%	?	?	-59%	i	?
Cc1ccc(-c2nc(CS(=O)(=O)CC(=O)N3CCCCCC3)c(C)o2)cc1	-21%	?	-33%	-33%	i	?
O=C(COc1ccc(Cl)cc1)Nc1ccc(-c2nc3ccccc3s2)c(O)c1	-13%	18µM*	-7%	-50%	i	?
CCCCN1CC(C(=O)NC2CCCCC2)CC1=O (stereo not given)	0%	-21%	3%	7%	i	1%
COC(=O)c1[nH]c2ccc(F)cc2c1NC(=O)Nc1ccc(OC)cc1	17%	6.5µM*	23%	5%	i	?
CCc1ccc(CNC(=O)Cn2nc(C)c3nn(-c4ccc(Cl)cc4)c(C)c3c2=O)cc1	nt	?	0%	-2%	nt	?
